Screening data deposited in PubChem by National Center for Advancing Translational Sciences (NCATS).
Hits are enriched below; roughly 12% of the tested compounds scored in any of these assays.
AmpC inh no detg – qHTS Inhibitors of AmpC Beta-Lactamase (assay without detergent) | AID 485341, 2010 | actives 0.52% (n = 330,000) | AmpC nitrocefin hydrolysis, absorbance 480 nm, 0.0001% Triton | Potency, µM (titrated, usually from 57.1 µM), for the others: top-dose activity change, negative = inhibition, usual class: inhibitors;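 also: plate controls were no compound for no effect and no enzyme for full effect; nearly all actives have a fitted effect of over 20% in size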
Target sequence (P00811 whole entry, looked up): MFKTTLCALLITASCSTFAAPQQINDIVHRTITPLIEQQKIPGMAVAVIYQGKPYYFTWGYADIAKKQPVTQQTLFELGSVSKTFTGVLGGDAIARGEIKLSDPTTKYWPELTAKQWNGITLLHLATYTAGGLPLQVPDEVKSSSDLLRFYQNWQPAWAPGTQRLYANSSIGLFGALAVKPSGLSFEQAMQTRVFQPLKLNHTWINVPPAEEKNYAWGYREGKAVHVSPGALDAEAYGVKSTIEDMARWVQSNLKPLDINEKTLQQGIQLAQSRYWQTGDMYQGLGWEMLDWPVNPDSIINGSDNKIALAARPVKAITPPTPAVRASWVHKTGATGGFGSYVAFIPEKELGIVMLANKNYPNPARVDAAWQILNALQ
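20 mM phosphate pH 7.0 + 0.01% (detergent screen) or 0.0001% Triton X-100; 5.3 nM AmpC reagent; cpd preinc 15 min RT; nitrocefin (800 uM stock) to start; A480 q20 s × 4 min; Activity was normalised to no-enzyme and no-compound control wells.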
AmpC detergent – qHTS Inhibitors of AmpC Beta-Lactamase (assay with detergent). AmpC hydrolysis of nitrocefin, absorbance 480 nm, 0.01% Triton. Potency, µM (titrated, usually from 114 µM), inactives show at the highest dose activity change, negative = inhibition, usual class: inhibitors. actives 0.041% (n = 370,000). AID 485294, 2010;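 also: 0% = no-compound wells and -100% = no-enzyme wells; nearly all actives have a fitted effect of over 25% in size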
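20 mM phosphate pH 7.0 + 0.01% (detergent screen) or 0.0001% Triton X-100; 5.3 nM AmpC reagent; cpd preinc 15 min RT; nitrocefin (800 uM stock) to start; A480 q20 s × 4 min; Activity was normalised to no-enzyme and no-compound control wells.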
SARS PLpro yeast – qHTS of Yeast-based Assay for SARS-CoV PLP; S. cerevisiae expressing SARS-CoV PLpro, growth rescue; Potency, µM (series often up to 32.9 µM), for inactives: at the top dose activity, positive = growth rescue, actives largely listed as activators; actives 0.19% (n = 330,000); calls by dose curve; also: 0% is about no effect; nearly all actives have a fitted effect of over 55% in size
Pf growth 48h – Primary qHTS for delayed death inhibitors of the malarial parasite plastid, 48 hour incubation. P. falciparum luciferase growth in erythrocytes, 48 h. Potency, µM (top dose mostly 28.7 µM), for the others: top-dose activity change, negative = inhibition, usual class: inhibitors. actives 5.9% (n = 310,000). AID 504832, 2011; also: % is scaled to controls: 0 for no effect and ±100 for the full control effect
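In quantitative HTS format, infected erythrocytes bearing luciferase-reporter parasites were treated for a single generation at 37 C. Luminescence after adding detection reagent served as the growth measure.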
Sm TGR inh – qHTS Assay for the Inhibitors of Schistosoma Mansoni Peroxiredoxins. AID 485364, 2010. actives 3% (n = 360,000). Schistosoma mansoni thioredoxin glutathione reductase (TGR), Q962Y6. purified TGR, DTNB reduction, TNB absorbance 405 nm. Potency, µM (top dose mostly 114 µM), for inactives: at the top dose activity change, negative = inhibition, most hits filed as inhibitors; also: % is scaled to controls: 0 for no effect and ±100 for the full control effect; nearly all actives have a fitted effect of over 60% in size
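Kinetic colorimetric format: TGR-catalysed, NADPH-driven DTNB reduction monitored via TNB absorbance. Enzyme dispensed at 20 nM; compound exposure 15 min at room temperature before reaction start.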
Pf growth 96h – Primary qHTS for delayed death inhibitors of the malarial parasite plastid, 96 hour incubation. Potency, µM (titrated, usually from 28.7 µM), for the others: top-dose activity change, negative = inhibition, usual class: inhibitors. AID 504834, 2011. actives 6.9% (n = 320,000). P. falciparum luciferase reporter growth, 96 h; also: % is scaled to controls: 0 for no effect and ±100 for the full control effect
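Infected RBCs, 2% Hct / 0.05% parasitemia final; luciferase-reporter P. falciparum; cpd 96 h, 37 C, 5% CO2; luciferase detection reagent; luminescence.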
Numbers without * were called inactive; ? = inconclusive; nt = not tested or not shown; [ ] = dose if it differs, or a comment. Unless noted, calls follow the shape of the dose curve; as a rule, active = well fitted curve in the direction sought with a large enough effect; inconclusive = small, poorly fitted or top-dose-only effect, or another doubt; inactive = no such curve, though single readings can be large; an effect the other way counts as inactive or inconclusive. Potency is read from the fitted curve at half-maximal effect.

SMILES	AmpC inh no detg	AmpC detergent	SARS PLpro yeast	Pf growth 48h	Sm TGR inh	Pf growth 96h
CCCCN(C)CCNC(=S)Nc1ccc2nc(N3CCN(CC)CC3)cc(C)c2c1	14.3%	0.0%	-0.3%	2.33µM*	3.9%	?
Cc1ccc(CCN2CC(C(=O)NCCCN3CCOCC3)CC2=O)cc1 (centres undefined)	-9.7%	-1.0%	-4.7%	14.1%	5.5%	7.8%
CCOc1ccc(C2=NC(c3ccncc3)=Nc3ccc(C)cc3N2)cc1OCC	nt	19.7%	nt	nt	6.8%	nt
CCc1ccccc1NC(=O)C1C2C=CC(O2)C1C(=O)O (centres undefined)	-7.7%	-5.0%	-17.9%	3.2%	17.8µM*	?
Cc1ccc2c(c1)N(C(=O)CCC(=O)NCCN1CCOCC1)CCO2	-8.8%	?	-2.5%	17.8%	6.9%	-11.9%
Cc1cccc(-n2ncc3c(Nc4ccc(Oc5ccc(Cl)cc5)cc4)ncnc32)c1	nt	4.9%	nt	nt	16.2%	nt
O=C(CCl)c1cc2c3c(c1)CC(=O)N3CCC2	-1.6%	-1.3%	?	?	1.58µM*	?
COc1ccccc1-c1c(NC(=O)c2ccco2)n(-c2ccccc2)nc(C)c1=O	-6.6%	?	-0.4%	nt	3.7%	85.1%
CCN(Cc1ccc(NC(C)=O)cc1)CC1CCCN(CCc2cccc(OC)c2)C1 (centres undefined)	-7.0%	-12.5%	0.5%	11.7µM*	-18.8%	11.7µM*
CCc1ccc(NC(=S)NC2CC3CCCC(C2)N3Cc2ccccc2)cc1 (centres undefined)	0.8%	-5.7%	0.5%	6.57µM*	nt	?
NNC(=O)c1oc2nc(-c3ccco3)cc(-c3ccco3)c2c1N	31.9%	8.7%	-1.6%	?	17.1%	?
CCOC(=O)Cn1c(=O)oc2cc(S(=O)(=O)NC(C)c3ccccc3)ccc21 (centres undefined)	-19.2%	-9.2%	-12.0%	nt	6.1%	8.28µM*
COC(=O)c1cnn(-c2nc(OC)cc(OC)n2)c1C	-1.4%	-6.2%	19.3%	-0.3%	1.6%	21.0%
COc1ccc(-n2c(SCC(=O)Nc3cc(C)on3)nc3c(c2=O)SCC3)cc1	-21.9%	0.7%	17.1%	?	0.8%	?
CCC(C)(C)NC(=O)C(c1cccn1C)N(Cc1ccc(OC)cc1)C(=O)Cn1nnc2ccccc21 (centres undefined)	87.0%	-6.8%	-3.7%	9.28µM*	-7.7%	?
O=C(Cc1ccc([N+](=O)[O-])cc1)NCc1ccc2c(c1)OCO2	-19.7%	-0.1%	5.3%	4.4%	5.5%	?
COc1ccc(CN(C)Cc2ccccc2)c(OC)c1OC	-23.3%	?	9.1%	-0.9%	-1.1%	3.9%
Cc1ccc(C#CC[N+]2(CC#Cc3ccc(C)cc3)CCCCC2)cc1	48.0%	-7.6%	2.4%	0.586µM*	-34.6%	?
CCc1ccc(N(CC)C(=O)c2ccc3c(=O)n4c(nc3c2)CCCCC4)cc1	nt	11.9%	nt	nt	-4.7%	nt
S=C(S)N1CCCC1	-16.3%	?	nt	10.4µM*	-5.3%	?
COc1ccc(CCN2CCCC(CN(C)Cc3cccc(OC)c3)C2)cc1 (centres undefined)	52.0%	-18.0%	3.1%	?	5.4%	?
CC(C#Cc1c([C@@H](C)Oc2ccccc2)nnn1Cc1ccccc1)Oc1ccccc1 (some centres undefined)	-21.8%	-7.9%	-0.9%	11.7µM*	7.94µM*	9.28µM*
COc1ccc(NCc2cc3cc4c(cc3n(CC(=O)Nc3ccccc3)c2=O)OCO4)cc1	nt	18.1%	nt	nt	4.8%	nt
Cc1ccc(OCC(=O)Nc2nonc2-c2ccc(Br)cc2)cc1C	nt	32.9%	nt	nt	-1.5%	nt
COc1cccc(F)c1C(C[N+](=O)[O-])c1c(N)n(C)c(=O)n(C)c1=O (centres undefined)	-11.0%	2.3%	-20.8%	?	-11.8%	13.1µM*
SMILES	AmpC inh no detg	AmpC detergent	SARS PLpro yeast	Pf growth 48h	Sm TGR inh	Pf growth 96h
COc1ccc(N(Cc2nnc3n2CCCCC3)C(=O)Nc2cccc(C)c2)cc1Cl	nt	2.9%	nt	nt	-7.7%	nt
CCOc1ccc(-c2n[nH]c(C(=O)NN)c2C)cc1	28.2µM*	-12.2%	-24.6%	91.7%	-7.3%	41.3%
CCOc1ccc(C(=O)c2cn(CC(=O)Nc3ccc4c(c3)OCCO4)c3ccc(F)cc3c2=O)cc1	nt	-0.1%	nt	nt	-2.6%	nt
CCCc1nc2ccc(NC(=O)c3ccco3)cc2c(=O)n1Cc1ccc(Cl)cc1	-10.7%	-13.1%	0.3%	1.31µM*	-6.9%	?
COc1cccc(CNC(=O)Cn2ncn3nc(-c4cccs4)cc3c2=O)c1OC	nt	-8.7%	nt	nt	4.3%	nt
Nc1nonc1-c1noc(CCCCCN2C(=O)c3ccccc3C2=O)n1	-16.4%	2.7%	1.2%	40.0%	5.2%	13.1µM*
O=P(OC1CCCCC1)(OC1CCCCC1)C(O)c1ccc(Cl)cc1Cl (centres undefined)	-8.7%	-2.0%	6.2%	1.85µM*	6.4%	nt
CC(C)c1ccc(/C=c2\sc3nc(-c4ccncc4)nn3c2=O)cc1	-23.2%	-2.4%	-5.0%	0.3%	-12.1%	4.15µM*
CC(C)C(C(=O)NC1=NCCS1)c1ccc(Cl)cc1 (centres undefined)	-28.3%[11.4 µM]	-2.9%	-5.3%	3.7µM*	4.7%	?
COc1ccc(C(CNC(=O)C(CCSC)NC(=O)c2ccccc2Cl)N2CCCCC2)cc1 (centres undefined)	17.7%	6.9%	-2.8%	7.38µM*	-2.3%	?
CCN(Cc1ccc(OC)c(COC)c1)CC1CCCN(CCc2cccc(F)c2)C1 (centres undefined)	90.7%	-11.9%	-3.6%	10.4µM*	5.4%	?
CCOC(=O)C1CCN(C(=O)COC(=O)c2oc3ccccc3c2C)CC1	0.3%	-0.6%	-5.1%	0.0%	0.3%	-7.3%
O=C(NNc1cccc(Cl)n1)Nc1cccc(Cl)c1	-38.0%	?	2.3%	nt	-22.8%	13.1µM*
COC(=O)c1c(C)[nH]c(C=Nc2ccc(OC)cc2)c1C	-18.9%	-0.1%	0.6%	4.9%	0.4%	103.9%
COc1ccc(CNC(=O)CCNS(=O)(=O)c2ccc3c(c2)oc(=O)n3C)cc1	-21.6%	0.5%	-4.9%	-3.2%	4.0%	11.7µM*
O=C(CN1CC[n+]2c(-c3cccs3)csc21)c1ccc(-c2ccccc2)cc1	-47.3%	0.9%	-0.4%	13.1µM*	nt	?
CCOc1ccc(OCC)c(NC(=O)CC2Oc3ccc(C)cc3NC2=O)c1 (centres undefined)	-9.6%	?	2.7%	nt	-11.3%	10.4µM*
